Unmarked numbers belong to inactive results. No rule for the calls is given here.

Pantothenate synthetase (Mycobacterium tuberculosis (strain ATCC 25618 / H37Rv)), sequence (P9WIL5 whole entry, looked up): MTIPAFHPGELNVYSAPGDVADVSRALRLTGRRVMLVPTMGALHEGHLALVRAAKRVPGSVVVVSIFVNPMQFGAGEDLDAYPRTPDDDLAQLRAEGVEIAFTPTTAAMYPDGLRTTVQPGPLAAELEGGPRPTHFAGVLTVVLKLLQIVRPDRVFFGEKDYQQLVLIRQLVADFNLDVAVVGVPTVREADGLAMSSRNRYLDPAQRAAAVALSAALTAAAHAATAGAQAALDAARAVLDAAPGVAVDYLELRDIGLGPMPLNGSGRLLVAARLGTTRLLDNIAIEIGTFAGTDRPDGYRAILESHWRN

This test addresses Pantothenate synthetase (Mycobacterium tuberculosis (strain ATCC 25618 / H37Rv)) (UniProt P9WIL5). As to the kind of experiment: Coupled enzyme confirmation of inhibitors against recombinant Mtb PanC (AID 375).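 Also: 0% = full reaction with vehicle and 100% = no enzyme background.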 The settings on record: coupled enzyme assay; at 10 µM, stronger effect = higher value.
As to `CCOCCCn1c(=NC(C)=O)c(C(=O)OCC)cc2c(=O)n3ccccc3nc21`, the inhibition was 0%. For `CN(C(=O)Cn1c(=O)n(CCCCC(=O)NC2CCCC2)c(=O)c2ccccc21)C1CCCCC1`, the inhibition is 0%. To `COc1cc(-c2nc(S(=O)(=O)c3ccc(C)cc3)c(N(C)C)o2)cc(OC)c1OC` belongs 3%; to `O=C1CCC(=O)N1OCCCOc1ccc(Br)cc1Cl`, 0%; to `CCN(CC)CCCN1C(=O)C(=O)/C(=C(/O)c2ccc3c(c2)OCO3)C1c1ccccn1` (centres undefined), 1%. To `Cc1ccc(-c2noc(CN3CCN(c4ccccc4F)CC3)n2)cc1` belongs 0%; to `O=C(CSc1nnc2sc3ccccc3n12)c1ccco1`, 0%; to `O=C(Nc1ccccc1C(=O)N1CCOCC1)C1CCC(=O)N1C1CCCC1` (centres undefined), 1%.

As for `CC(C)CCNC(=O)[C@H](CC(C)C)NC(=O)[C@H]1O[C@@H]1C(=O)O`, the inhibition is 0%. Take `CCCS(=O)(=O)N1CCCC(C(=O)NC2CCCC(C)C2C)C1` (centres undefined): the inhibition is 0%. To `CC(=O)Nc1ccc(S(=O)(=O)NCC(C)NS(=O)(=O)c2ccc(NC(C)=O)cc2)cc1` (centres undefined) belongs 2%. As to `CCCN(CCC)S(=O)(=O)c1ccc(C(=O)O)cc1`, the inhibition was 0%.

For `CSc1oc(-c2ccccc2)nc1S(=O)(=O)c1ccc(F)cc1`, the inhibition was 0%. Then `S=c1[nH]nc(Cc2ccccc2)n1Cc1ccco1`, with 0%; and `CCCCOc1cccc(NC(=O)CSc2nccn2C)c1`, with 2%. Then `CCOC(=O)CSc1nnc(-c2ccc(NS(=O)(=O)c3ccc(C)cc3)cc2)o1`, with 0%. As for `Cc1cc(C)cc(NC(=O)CCNS(=O)(=O)c2ccc3c(c2)oc(=O)n3C)c1`, the inhibition was 0%.

For the molecule `Cc1ccc(S(=O)(=O)NCC(=O)N(CC(=O)NCc2ccccc2)CC2CCCO2)cc1` (centres undefined), the inhibition is 2%.

Take `O=C(CCNS(=O)(=O)c1cccs1)Nc1ccccc1F`: the inhibition is 3%.

For the molecule `CCOc1ccc(-n2c(=O)cc(N3CCN(c4ccccc4)CC3)[nH]c2=O)cc1`, the inhibition was 0%. For `O=C(NCC(F)(F)F)N1CCOCC1`, the inhibition was 0%. To `CC(C)C12CN3CC(C(C)C)(CN(C1)C3c1ccc3c(c1)OCO3)C2=O` (centres undefined) belongs 0%; to `O=C(NC(=O)c1cccc(F)c1)OC[C@@H]1CCCN2CCCC[C@H]12`, 0%. With `CCC(=O)Nc1ccc(NC(=O)c2ccccn2)cn1`, the inhibition was 0%. Then `CCCc1cc(=O)n2[nH]c(-c3ccc(Br)cc3)cc2n1`, with 0%; and `COC(=O)C1=C(C)NC(=O)C1(NC(=O)CN1CCCC1=O)C(F)(F)F` (centres undefined), with 5%; and `CCN(CC)CCCNC(=O)c1nn(-c2ccc(OC)cc2OC)c(=O)c2ccccc12`, with 0%.

As for `O=C(Nc1nc2c(s1)CCCC2)C1COc2ccccc2O1` (centres undefined), the inhibition was 0%. Regarding `CC1(C)Cc2c(sc3c2C2=NCCN2C=N3)CO1`, the inhibition was 0%. Then `O=C(Cc1nc2ccccc2s1)c1ccc(O)cc1O`, with 8%; and `COC(=O)C(CC(C)C)NC(=O)CSc1nc(-c2ccccc2)c(C#N)c(=O)[nH]1` (centres undefined), with 0%. Consider `CC(NO)C(C)(C)NO` (centres undefined), for which the inhibition was 8%. To `Cc1ccc(C)c(C(=O)NC2CC(C)(C)NC(C)(C)C2)c1` belongs 0%; to `COc1cccc(Oc2ccc(N)cc2)c1`, 0%; to `CCCc1cc(=O)[nH]c(Nc2ccc(OC)c(Cl)c2)n1`, 3%. As for `COc1ccc(CNc2oc(-c3cccc4ccccc34)nc2C#N)cc1`, the inhibition is 0%.

For the molecule `COC(=O)c1ccccc1NC(=O)c1noc2c1CCC2`, the inhibition is 0%. To `CN(C)/C=C1\N=C(c2ccc3c(c2)OCO3)OC1=O` belongs 0%; to `O=c1ccc(S(=O)(=O)N2CCC(Cc3ccccc3)CC2)c[nH]1`, 0%.

By inhibition is commonly meant the drop in the measured response relative to a control, in per cent.

The record behind these values is PubChem BioAssay.
